Screening data: PubChem, National Center for Advancing Translational Sciences (NCATS)
Rows were chosen to be rich in hits. Some 9.2% of all compounds tested hit in one or more screens of this group.
ELG1 DNA repair: inhibitors of ELG1-dependent DNA repair in HEK293T cells; HEK293T ELG1-luciferase reporter, luminescence, 16 h; DNA damage induced by 5-fluorouridine; Potency, µM (titrated, usually from 46.1 µM), without a hit: at the highest dose activity change, negative = inhibition, most hits filed as inhibitors; 330,000 tested, 2.3% active; AID 504467; also: % is scaled to controls: 0 for no effect and ±100 for the full control effect; nearly all actives have a fitted effect of over 55% in size
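Cells (2,000 per well) received 5-fluorouridine plus test compound or DMSO and were incubated 16 hr at 37 °C, 5% CO2. Luciferase activity was read by luminescence 30 min after ONE-Glo addition; signal suppression marked inhibition of damage-induced ELG1 function.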
NPC1 prom act: activators of NPC1 promoter; 320,000 tested, 2.4% active; Potency, µM (series often up to 9.22 µM), for the others: at the highest dose activation, usual class: activators; Huh7 NPC1 promoter luciferase reporter, 24 h; also: % of control where 0% means no effect; nearly all actives have a fitted effect of over 60% in size
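Cells: Huh7 expressing luciferase under the NPC1 promoter, 1500/well. Seeded 2 h, compound added, incubated 24 h at 37 °C. Luciferase reagent, 10 min ambient, then luminescence.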
Rab9 promoter act: Rab9 promoter activation; Potency, µM (doses to about 9.22 µM), for the others: top-dose activation, negative = inhibition, actives largely listed as activators; Huh7 Rab9 promoter-luciferase reporter, luminescence, 24 h; 320,000 tested, 2.8% active; also: % of control where 0% means no effect; nearly all actives have a fitted effect of over 60% in size
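Cells were plated at 1500 per well in reduced-serum medium with 10% FBS and left 2 h. Compound in DMSO was then added for 24 h at 37 °C. Reporter signal was read by luminescence after 10 min with luciferase detection reagent.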
ELG1 genotoxic: inducers of genotoxicity in HEK293T ELG1-luciferase cells; 330,000 tested, 1.3% active; HEK293T ELG1-luciferase reporter, luminescence, 16 h; Potency, µM (highest dose often 46 µM), without a hit: at the top dose activity change, positive = activation, usual class: activators; also: % of control where 0% means no effect; nearly all actives have a fitted effect of over 60% in size
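Genotoxicity was scored as increased ELG1-luciferase reporter signal, measured by ONE-Glo luminescence (30 min, room temperature). Compound or vehicle exposure of the HEK293T reporter cells lasted 16 hr at 37°C.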
SMN2 splice up: enhancers of SMN2 splice variant expression. Potency, µM (top dose mostly 46.1 µM), for inactives: top-dose activity change, positive = activation, hits mostly activators. AID 1458. HEK293 SMN2-luciferase splicing reporter, luminescence, 30-36 h. 210,000 tested, 2.8% active; also: % of control where 0% means no effect; nearly all actives have a fitted effect of over 55% in size
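HEK293 cells carry an SMN2 […]–luciferase reporter in which exon 7 inclusion puts luciferase in frame. Cells were plated 10-12 h before compound addition, then incubated 30-36 h at 37C. ONE-Glo luminescence was read; sodium butyrate at 4.5 mM final served as control.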
FLuc counter: counter-screen for miR-21 project: firefly luciferase inhibitors or activators; 360,000 tested, 6.9% active; AID 588342; Potency, µM (top dose mostly 57.5 µM), for inactives: at the top dose activity change, negative = inhibition, hits mostly inhibitors; purified FLuc, Km substrates, luminescence inhibition; P08659;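 also: plate controls were vehicle for no effect and reference inhibitor for full effect; nearly all actives have a fitted effect of over 55% in size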
Target sequence (P08659 whole entry, looked up): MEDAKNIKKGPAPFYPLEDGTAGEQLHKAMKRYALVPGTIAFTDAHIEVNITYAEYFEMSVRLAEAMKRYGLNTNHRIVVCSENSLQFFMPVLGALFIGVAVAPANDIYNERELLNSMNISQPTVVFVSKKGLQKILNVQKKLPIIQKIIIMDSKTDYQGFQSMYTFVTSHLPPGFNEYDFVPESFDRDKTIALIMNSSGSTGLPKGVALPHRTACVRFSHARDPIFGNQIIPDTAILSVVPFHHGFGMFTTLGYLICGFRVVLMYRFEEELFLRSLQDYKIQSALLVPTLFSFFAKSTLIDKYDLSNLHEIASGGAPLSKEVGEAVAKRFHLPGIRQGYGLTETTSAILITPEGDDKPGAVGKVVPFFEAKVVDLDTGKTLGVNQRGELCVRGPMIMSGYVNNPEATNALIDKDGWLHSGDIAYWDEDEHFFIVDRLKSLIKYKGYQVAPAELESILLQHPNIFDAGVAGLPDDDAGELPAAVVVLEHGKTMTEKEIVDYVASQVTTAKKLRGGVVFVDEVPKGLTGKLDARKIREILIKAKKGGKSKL
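Purified P. pyralis luciferase, 10 nM final, with Km-level 10 uM D-luciferin and 10 uM ATP in 50 mM Tris acetate pH 7.5, 10 mM Mg acetate, 0.01% Tween-20, 0.05% BSA; 6-point qHTS titration about 60 µM downward; luminescence read.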
The depositor's hits bear a star. Calls follow the shape of the dose curve; as a rule, active = well fitted curve in the direction sought with a large enough effect; inconclusive = small, poorly fitted or top-dose-only effect, or another doubt; inactive = no such curve, though single readings can be large; an effect the other way counts as inactive or inconclusive. Potency is read from the fitted curve at half-maximal effect.

`CCOC(=O)C1CCCN(c2ncnc3c2cnn3-c2ccc(Cl)cc2)C1` (stereo unspecified) gave ELG1 DNA repair inconclusive, NPC1 prom act inconclusive, Rab9 promoter act inconclusive, ELG1 genotoxic 6%, SMN2 splice up 27% and FLuc counter 12µM*.
For O=C(C1CC1)N1N=C(c2ccccc2)CC1(O)C(F)(F)C(F)(F)F (stereo unspecified) the results were ELG1 DNA repair inconclusive, NPC1 prom act -3%, Rab9 promoter act -2%, ELG1 genotoxic 1% and FLuc counter -1%.
For O=c1c2cc3c(cc2nc2sc(Nc4ccccc4)nn12)OCO3 the results were SMN2 splice up 16% and FLuc counter 3µM*.
`CN(Cc1ccccc1)C(=O)c1ccc(NC(=O)C2CCCN(C(=O)OC(C)(C)C)C2)cc1` (stereo unspecified) gave ELG1 DNA repair 21µM* and ELG1 genotoxic -9%.
Screening Cn1cc(Cl)c(C(=O)Nc2nc3ccc([N+](=O)[O-])cc3s2)n1 returned ELG1 DNA repair inconclusive, NPC1 prom act inconclusive, Rab9 promoter act inconclusive, ELG1 genotoxic 5% and FLuc counter 1.2µM*.
`Cc1cc(/C=C2\SC(N)=NC2=O)c(C)n1-c1ccccc1` gave ELG1 DNA repair inconclusive, NPC1 prom act 1.4µM*, Rab9 promoter act 2.8µM*, ELG1 genotoxic 7.3µM*, SMN2 splice up 13µM* and FLuc counter 0.38µM*.
`CCN(CC(=O)Nc1ccc(NC(C)=O)cc1)C(=O)/C=C/c1c(C)nn(-c2ccc(F)cc2)c1C` gave ELG1 DNA repair 8.2µM*, NPC1 prom act 3%, Rab9 promoter act 4%, ELG1 genotoxic -9% and FLuc counter -1%.
`COc1ccccc1NC(=O)COc1ccc2c(c1)OCO2` gave ELG1 DNA repair inconclusive, NPC1 prom act inconclusive, Rab9 promoter act -39%, ELG1 genotoxic inconclusive and FLuc counter 15µM*.
Screening CCOC(=O)C1CCCN(C(=O)c2ccc3c(=O)n(Cc4ccccc4OC)c(=S)[nH]c3c2)C1 (stereo unspecified) returned ELG1 DNA repair -10%, NPC1 prom act -1%, Rab9 promoter act -2%, ELG1 genotoxic -15% and FLuc counter 2%.
`Cc1nn(-c2ccccc2)c(C)c1NC(=O)COC(=O)CC(C)c1ccccc1` (stereo unspecified) gave ELG1 DNA repair 12%, NPC1 prom act -2%, Rab9 promoter act -7%, ELG1 genotoxic 1% and FLuc counter 7%.
`Cc1ccccc1Nc1nc(-c2sc(NC(=O)c3cccc(Cl)c3)nc2C)cs1` gave ELG1 DNA repair 3%, NPC1 prom act -1%, Rab9 promoter act 0%, ELG1 genotoxic 0%, SMN2 splice up -18% and FLuc counter inconclusive.
Screening COc1ccc2nc(NC(=O)c3cc(=O)c4cc(C)c(C)cc4o3)sc2c1 returned SMN2 splice up 0% and FLuc counter -14%.
Screening O=C(NCC1CCCO1)C(=O)c1c[nH]c2ccccc12 (stereo unspecified) returned ELG1 DNA repair inconclusive, NPC1 prom act 21%, Rab9 promoter act 26%, ELG1 genotoxic inconclusive, SMN2 splice up 27% and FLuc counter inconclusive.
Cc1csc(NC(=O)c2c(-c3c(Cl)cccc3Cl)noc2C)n1 was read as ELG1 DNA repair -19%, NPC1 prom act -2%, Rab9 promoter act -2%, ELG1 genotoxic 1%, SMN2 splice up -16% and FLuc counter -1%.
For N#CCSc1nc2cc(C(=O)N3CCCC3)ccc2c(=O)n1Cc1ccccc1 the results were ELG1 DNA repair inconclusive, NPC1 prom act -3%, Rab9 promoter act 4%, ELG1 genotoxic -6%, SMN2 splice up 19% and FLuc counter 4%.
Cc1c(O[C@@H]2O[C@H](CO)[C@@H](O)[C@H](O)[C@H]2O)c(CO)c(O[C@@H]2O[C@H](CO)[C@@H](O)[C@H](O)[C@H]2O)c2c1O[C@@H](c1ccccc1)C[C@@H]2O was read as ELG1 DNA repair inconclusive and ELG1 genotoxic 4%.
